# Laboratory results as given in PubChem BioAssay (NCI).
# This is part of a sample that, as a whole, favours compounds with a hit. Of some 79,000 tested, about 15% had one in any assay. Values without a mark were called inactive. Activity calls are given as the source filed them. No stated cut-off is given here; in the data, active means growth inhibition above about 70%; inactive means the rest.
# How the values were obtained:
# [1] = NCI Yeast Anticancer Drug Screen. Data for the rad52 strain (AID 147);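 further: 0% = growth of vehicle-treated control cultures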; conditions: S. cerevisiae rad52 mutant growth inhibition, active compounds read high
# Procedure, shortened: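 Genetically altered yeast (DNA damage repair defect) treated with compound; inhibition calculated relative to vehicle.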
# [2] = NCI Yeast Anticancer Drug Screen. Data for the wt1 strain (AID 149);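 further: 0% = growth of vehicle-treated wt1 cultures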; conditions: S. cerevisiae wt1 strain (SPY 50644) growth inhibition, active compounds read high
# Procedure, shortened: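 Growth inhibition read against vehicle controls after compound exposure of the wt1 yeast strain.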
# [3] = NCI Yeast Anticancer Drug Screen. Data for the rad50EPP+ strain (AID 151);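 further: 0% = growth of vehicle-treated control cultures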; conditions: S. cerevisiae rad50 mutant strain, active compounds read high
# Procedure, shortened: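 Strain rad50EPP+; compound exposure; % growth inhibition vs vehicle.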
# [4] = NCI Yeast Anticancer Drug Screen. Data for the rad50 strain (AID 155);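 further: 0% = growth of vehicle-only cultures of the same strain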; conditions: S. cerevisiae rad50 strain growth inhibition, active compounds read high
# Procedure, shortened: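 Readout: growth inhibition relative to vehicle-treated cultures. Compound exposure was carried out in a genetically defined yeast strain deficient in DNA damage repair.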
# [5] = NCI Yeast Anticancer Drug Screen. Data for the mec2-1 strain (AID 157); conditions: S. cerevisiae mec2-1 strain, active compounds read high
# Procedure, shortened: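 Cells of the genetically defined mec2-1 yeast strain are incubated with test compound. Inhibition of growth is calculated against vehicle-treated controls.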
# [6] = NCI Yeast Anticancer Drug Screen. Data for the rad14 strain (AID 159);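 further: 0% = growth of vehicle-treated control cultures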; conditions: S. cerevisiae rad14 strain growth inhibition, active compounds read high
# Procedure, shortened: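 Growth inhibition vs vehicle controls; genetically altered yeast strain (DNA damage repair defect) treated with test compounds.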
# [7] = NCI Yeast Anticancer Drug Screen. Data for the sgs1 mgt1 strain (AID 161);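 further: 0% = growth of cultures given vehicle only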; conditions: S. cerevisiae sgs1 mgt1 strain, active compounds read high
# Procedure, shortened: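 Test agents were incubated with a DNA-repair-mutant yeast strain. Growth was then read and compared against vehicle-treated controls.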
# [8] = NCI Yeast Anticancer Drug Screen. Data for the CLN2oe strain (AID 163);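 further: 0% = growth of vehicle-only control cultures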; conditions: S. cerevisiae CLN2oe strain, active compounds read high
# Procedure, shortened: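 Strain altered in cell-cycle control, incubated with compound; growth compared to solvent-treated controls.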
# [9] = NCI Yeast Anticancer Drug Screen. Data for the cln2 rad14 strain (AID 165);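 further: 0% = growth equal to vehicle treated cultures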; conditions: S. cerevisiae cln2 rad14 strain, active compounds read high
# Procedure, shortened: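 The screen exposed genetically defined yeast (cln2 rad14) to test compounds and scored growth inhibition relative to vehicle-treated controls.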
# [10] = NCI Yeast Anticancer Drug Screen. Data for the bub3 strain (AID 167); conditions: S. cerevisiae bub3 mutant strain, active compounds read high
# Procedure, shortened: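 Readout: yeast growth inhibition, expressed relative to vehicle-only wells. The test organism is a mutant strain from a panel with lesions in DNA repair or checkpoint genes.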
# [11] = NCI Yeast Anticancer Drug Screen. Data for the wt2 strain (AID 169);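 further: 0% = growth of vehicle-treated yeast cultures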; conditions: S. cerevisiae wt2 strain growth inhibition, active compounds read high
# Procedure, shortened: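 Steps: yeast strain treated with compound; growth recorded; inhibition calculated relative to cultures given vehicle alone.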
# [12] = NCI Yeast Anticancer Drug Screen. Data for the mlh1 strain (AID 171);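 further: 0% = growth of vehicle-treated control cultures of the same strain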; conditions: S. cerevisiae mlh1 strain growth inhibition, active compounds read high
# Procedure, shortened: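 Yeast screen: mutant strain plus compound, growth scored against vehicle control wells.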
# [13] = NCI Yeast Anticancer Drug Screen. Data for the mlh1 rad18 strain (AID 175); conditions: S. cerevisiae mlh1 rad18 strain growth inhibition, active compounds read high
# Procedure, shortened: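 Compound-treated yeast growth, normalised to vehicle controls. Strain bears defined DNA repair mutations.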
# [14] = NCI Yeast Anticancer Drug Screen. Data for the rad18 strain (AID 177); conditions: S. cerevisiae rad18 mutant growth inhibition, active compounds read high
# Procedure, shortened: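 Inhibition values reflect reduced yeast growth compared with vehicle-treated controls, using a strain engineered with a DNA damage repair defect.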
# [15] = NCI Yeast Anticancer Drug Screen. Data for the sgs1 strain (AID 173);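 further: 0% = growth of vehicle-only control cultures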; conditions: S. cerevisiae sgs1 mutant, active compounds read high
# Procedure, shortened: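 Inhibition of yeast growth served as the measure. The mutant strain was treated with each compound, and growth was normalised to cultures receiving vehicle alone.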
# [16] = at 5.0 µM (retest, dose inferred, filed as 0.5)
# [17] = at 50.0 µM (retest, dose inferred, filed as 5.0)
structure (smiles),measurement,setting,value
CC(C)(C)[OH+][O-].[O-]c1ccc(Cl)cc1C=Nc1ccc(Cl)cc1[O-].[O]=[V],growth inhibition,[1]; at 1.2 µM,0%
same,growth inhibition,[1]; at 3.7 µM,4%
same,growth inhibition,[1]; at 11.0 µM,11%
same,growth inhibition,[1]; at 33.0 µM,30%
same,growth inhibition,[1]; at 100.0 µM,59%
same,growth inhibition,[2]; at 1.2 µM,12%
same,growth inhibition,[2]; at 3.7 µM,11%
same,growth inhibition,[2]; at 11.0 µM,15%
same,growth inhibition,[2]; at 33.0 µM,19%
same,growth inhibition,[2]; at 100.0 µM,29%
same,growth inhibition,[3]; at 1.2 µM,0%
same,growth inhibition,[3]; at 3.7 µM,10%
same,growth inhibition,[3]; at 11.0 µM,26%
same,growth inhibition,[3]; at 33.0 µM,43%
same,growth inhibition,[3]; at 100.0 µM,60%
same,growth inhibition,[4]; at 1.2 µM,-3%
same,growth inhibition,[4]; at 3.7 µM,34%
same,growth inhibition,[4]; [16],19%
same,growth inhibition,[4]; at 11.0 µM,44%
same,growth inhibition,[4]; at 33.0 µM,46%
same,growth inhibition,[4]; [17],17%
same,growth inhibition,[4]; at 50.0 µM,93.8% (active)
same,growth inhibition,[4]; at 100.0 µM,83% (active)
same,growth inhibition,[5]; at 1.2 µM,10%
same,growth inhibition,[5]; at 3.7 µM,17%
same,growth inhibition,[5]; [16],24%
same,growth inhibition,[5]; at 11.0 µM,13%
same,growth inhibition,[5]; at 33.0 µM,31%
same,growth inhibition,[5]; [17],9%
same,growth inhibition,[5]; at 50.0 µM,94.5% (active)
same,growth inhibition,[5]; at 100.0 µM,56%
same,growth inhibition,[6]; at 1.2 µM,4%
same,growth inhibition,[6]; at 3.7 µM,9%
same,growth inhibition,[6]; at 11.0 µM,12%
same,growth inhibition,[6]; at 33.0 µM,26%
same,growth inhibition,[6]; at 100.0 µM,54%
same,growth inhibition,[7]; [16],20%
same,growth inhibition,[7]; [17],40%
same,growth inhibition,[7]; at 50.0 µM,91.5% (active)
same,growth inhibition,[8]; at 1.2 µM,-3%
same,growth inhibition,[8]; at 3.7 µM,-3%
same,growth inhibition,[8]; at 11.0 µM,0%
same,growth inhibition,[8]; at 33.0 µM,11%
same,growth inhibition,[8]; at 100.0 µM,26%
same,growth inhibition,[9]; [16],6%
same,growth inhibition,[9]; [17],3%
same,growth inhibition,[9]; at 50.0 µM,90.5% (active)
same,growth inhibition,[10]; at 1.2 µM,19%
same,growth inhibition,[10]; at 3.7 µM,30%
same,growth inhibition,[10]; [16],41%
same,growth inhibition,[10]; at 11.0 µM,45%
same,growth inhibition,[10]; at 33.0 µM,58%
same,growth inhibition,[10]; [17],16%
same,growth inhibition,[10]; at 50.0 µM,92.7% (active)
same,growth inhibition,[10]; at 100.0 µM,76% (active)
same,growth inhibition,[11]; at 1.2 µM,14%
same,growth inhibition,[11]; at 3.7 µM,24%
same,growth inhibition,[11]; at 11.0 µM,13%
same,growth inhibition,[11]; at 33.0 µM,20%
same,growth inhibition,[11]; at 100.0 µM,30%
same,growth inhibition,[12]; at 1.2 µM,8%
same,growth inhibition,[12]; at 3.7 µM,10%
same,growth inhibition,[12]; at 11.0 µM,9%
same,growth inhibition,[12]; at 33.0 µM,15%
same,growth inhibition,[12]; at 100.0 µM,38%
same,growth inhibition,[13]; [16],24%
same,growth inhibition,[13]; [17],12%
same,growth inhibition,[13]; at 50.0 µM,95.2% (active)
same,growth inhibition,[14]; at 1.2 µM,4%
same,growth inhibition,[14]; at 3.7 µM,19%
same,growth inhibition,[14]; at 11.0 µM,24%
same,growth inhibition,[14]; at 33.0 µM,47%
same,growth inhibition,[14]; at 100.0 µM,78% (active)
Cc1ccc(N=Nc2ccc(O)c(C)c2)cc1,growth inhibition,[1]; at 1.2 µM,6%
same,growth inhibition,[1]; at 3.7 µM,10%
same,growth inhibition,[1]; at 11.0 µM,88% (active)
same,growth inhibition,[1]; at 33.0 µM,98% (active)
same,growth inhibition,[1]; at 100.0 µM,87% (active)
same,growth inhibition,[2]; at 1.2 µM,5%
same,growth inhibition,[2]; at 3.7 µM,-2%
same,growth inhibition,[2]; at 11.0 µM,92% (active)
same,growth inhibition,[2]; at 33.0 µM,98% (active)
same,growth inhibition,[2]; at 100.0 µM,85% (active)
same,growth inhibition,[3]; at 1.2 µM,20%
same,growth inhibition,[3]; at 3.7 µM,39%
same,growth inhibition,[3]; at 11.0 µM,53%
same,growth inhibition,[3]; at 33.0 µM,96% (active)
same,growth inhibition,[3]; at 100.0 µM,82% (active)
same,growth inhibition,[4]; at 1.2 µM,9%
same,growth inhibition,[4]; at 3.7 µM,18%
same,growth inhibition,[4]; [16],38%
same,growth inhibition,[4]; at 11.0 µM,95% (active)
same,growth inhibition,[4]; at 33.0 µM,98% (active)
same,growth inhibition,[4]; [17],56%
same,growth inhibition,[4]; at 50.0 µM,91.2% (active)
same,growth inhibition,[4]; at 100.0 µM,94% (active)
same,growth inhibition,[5]; at 1.2 µM,10%
same,growth inhibition,[5]; at 3.7 µM,11%
same,growth inhibition,[5]; [16],52%
same,growth inhibition,[5]; at 11.0 µM,80% (active)
same,growth inhibition,[5]; at 33.0 µM,97% (active)
same,growth inhibition,[5]; [17],66%
same,growth inhibition,[5]; at 50.0 µM,92.5% (active)
same,growth inhibition,[5]; at 100.0 µM,79% (active)
same,growth inhibition,[6]; at 1.2 µM,4%
same,growth inhibition,[6]; at 3.7 µM,-7%
same,growth inhibition,[6]; at 11.0 µM,68%
same,growth inhibition,[6]; at 33.0 µM,96% (active)
same,growth inhibition,[6]; at 100.0 µM,89% (active)
same,growth inhibition,[7]; [16],-16%
same,growth inhibition,[7]; [17],91% (active)
same,growth inhibition,[7]; at 50.0 µM,92.5% (active)
same,growth inhibition,[8]; at 1.2 µM,-2%
same,growth inhibition,[8]; at 3.7 µM,-18%
same,growth inhibition,[8]; at 11.0 µM,97% (active)
same,growth inhibition,[8]; at 33.0 µM,97% (active)
same,growth inhibition,[8]; at 100.0 µM,78% (active)
same,growth inhibition,[9]; [16],32%
same,growth inhibition,[9]; [17],94% (active)
same,growth inhibition,[9]; at 50.0 µM,92.2% (active)
same,growth inhibition,[10]; at 1.2 µM,-6%
same,growth inhibition,[10]; at 3.7 µM,-7%
same,growth inhibition,[10]; [16],2%
same,growth inhibition,[10]; at 11.0 µM,95% (active)
same,growth inhibition,[10]; at 33.0 µM,97% (active)
same,growth inhibition,[10]; [17],95% (active)
same,growth inhibition,[10]; at 50.0 µM,91.3% (active)
same,growth inhibition,[10]; at 100.0 µM,84% (active)
same,growth inhibition,[11]; at 1.2 µM,5%
same,growth inhibition,[11]; at 3.7 µM,14%
same,growth inhibition,[11]; at 11.0 µM,91% (active)
same,growth inhibition,[11]; at 33.0 µM,98% (active)
same,growth inhibition,[11]; at 100.0 µM,79% (active)
same,growth inhibition,[15]; at 1.2 µM,28%
same,growth inhibition,[15]; at 3.7 µM,26%
same,growth inhibition,[15]; at 11.0 µM,90% (active)
same,growth inhibition,[15]; at 33.0 µM,98% (active)
same,growth inhibition,[15]; at 100.0 µM,85% (active)
same,growth inhibition,[13]; [16],37%
same,growth inhibition,[13]; [17],51%
same,growth inhibition,[13]; at 50.0 µM,91.9% (active)
same,growth inhibition,[14]; at 1.2 µM,27%
same,growth inhibition,[14]; at 3.7 µM,27%
same,growth inhibition,[14]; at 11.0 µM,89% (active)
same,growth inhibition,[14]; at 33.0 µM,98% (active)
same,growth inhibition,[14]; at 100.0 µM,91% (active)
